GPR151 activ – activates the human receptor GPR151; Q8TDV0; PathHunter beta-arrestin GPR151 cells, luminescence; activation, % at 11.2 µM; hit rate 1% among 650,000; in the data active = activation above about 4.9%;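 note: 0% = median of compound wells and 100% = cells with positive control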
FBW7 activator – activators of human E3 ligase FBW7. Q969H0. AID 1259310. hit rate 0.13% among 650,000. AlphaScreen FBW7–phospho-cyclin E peptide binding, activator screen. normalized activity (activation), % at 26.1 µM; in the data active = normalized activity above about 1.9%;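 note: purified mutant Fbw7 with reduced substrate affinity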
Target sequence (Q969H0 whole entry, looked up): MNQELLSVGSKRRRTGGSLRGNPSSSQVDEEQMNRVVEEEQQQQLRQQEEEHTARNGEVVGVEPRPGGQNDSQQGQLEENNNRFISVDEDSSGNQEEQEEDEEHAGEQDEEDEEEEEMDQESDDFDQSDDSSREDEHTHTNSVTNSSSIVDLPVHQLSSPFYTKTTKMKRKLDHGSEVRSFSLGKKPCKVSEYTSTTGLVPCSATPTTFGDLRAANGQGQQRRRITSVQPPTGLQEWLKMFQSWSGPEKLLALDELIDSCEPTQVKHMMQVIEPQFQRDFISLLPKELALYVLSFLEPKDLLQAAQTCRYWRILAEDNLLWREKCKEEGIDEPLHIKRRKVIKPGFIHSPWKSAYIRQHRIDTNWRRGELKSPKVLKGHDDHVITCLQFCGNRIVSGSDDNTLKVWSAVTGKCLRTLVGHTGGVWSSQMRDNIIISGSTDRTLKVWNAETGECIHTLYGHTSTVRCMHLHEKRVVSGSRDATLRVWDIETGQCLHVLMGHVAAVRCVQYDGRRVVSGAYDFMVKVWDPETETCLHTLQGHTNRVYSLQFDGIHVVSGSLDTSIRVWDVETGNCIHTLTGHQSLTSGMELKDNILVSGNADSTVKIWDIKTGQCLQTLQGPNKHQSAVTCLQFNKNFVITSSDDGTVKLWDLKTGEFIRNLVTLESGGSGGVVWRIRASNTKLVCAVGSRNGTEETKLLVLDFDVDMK
MITF inh – human MITF inhibition, primary screen; AlphaScreen MITF homodimerization, bead proximity signal; inhibition, % at 2.6 µM; hit rate 0.91% among 650,000; in the data active = inhibition above about 50%;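 note: 0% = vehicle wells with protein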
TEAD-YAP block – TEAD-YAP interaction inhibition | HEK-TIYL cells, TEAD-Gal4/YAP UAS-luciferase luminescence | inhibition, % at 9.12 µM | hit rate 1.4% among 640,000; in the data active = inhibition above about 32%;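 note: 0% = median of test compound wells and 100% = reference inhibitor wells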
MITF confirm – human MITF inhibition, confirmation; shares compounds with MITF inh; AlphaScreen MITF homodimerization, biotin/His-MITF beads; inhibition, % at 2.6 µM; hit rate 16% among 4,700;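 active = inhibition above a cutoff derived from the DMSO control wells, cut at about 28% in these data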;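 note: 0% = MITF dimer wells with DMSO only; inhibitors lower the bead chemiluminescence by keeping MITF from dimerizing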
AS interf DR – AlphaScreen optical interference, dose response counter-screen; shares compounds with MITF inh; AlphaScreen optical interference counterscreen, cell-free; IC50, µM; hit rate 6% among 480; AID 1259373; call rule not given here
AS interf ctr – counter-screen: compounds optically interfering with AlphaScreen | shares compounds with MITF inh | LysRS AlphaScreen counterscreen, signal interference, triplicate | inhibition, % at 2.6 µM | hit rate 7.6% among 4,700 | AID 1259376;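 active = inhibition above a cutoff derived from the DMSO control wells, cut at about 30% in these data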
Numbers without * were called inactive. Only some compounds are listed: those with a hit (about 3.4% of all), similar ones and a draw of the others.

Results for O=C(c1ccccn1)N1CCC(C(O)(c2ccccc2)c2ccccc2)CC1 ?
GPR151 activ: 0; FBW7 activator: 0; MITF inh: 1; TEAD-YAP block: 2

What do the screens show for `O=C(C1CCN(Cc2nc3ccccc3[nH]2)CC1)N1CCN(c2ccc(F)cc2)CC1`?
GPR151 activ: -1; FBW7 activator: 0; MITF inh: 58*; TEAD-YAP block: 15; MITF confirm: 10; AS interf ctr: 14

Results for CCOC(=O)c1ccc2[nH]c3c(c2c1)CCCC3O (centres undefined) ?
GPR151 activ: 0; FBW7 activator: 0; MITF inh: -3; TEAD-YAP block: -23

Results for O=C(NCc1ccccc1)N1CCN2C(=O)[C@@H]3CCCN3C(=O)[C@H]2C1 ?
GPR151 activ: 0; FBW7 activator: 0; MITF inh: 77*; TEAD-YAP block: 2; MITF confirm: 74*; AS interf DR: >6.5; AS interf ctr: -9

What do the screens show for `C1=CCC(CN2CCN(C3CCCCCC3)CC2)CC1` (centres undefined)?
GPR151 activ: 2; FBW7 activator: 0; MITF inh: 76*; TEAD-YAP block: 4; MITF confirm: -4; AS interf ctr: -7

Results for Cc1nc(Cl)c([N+](=O)[O-])c(N2CCCC2)n1 ?
GPR151 activ: 0; FBW7 activator: 1; MITF inh: 13; TEAD-YAP block: 4

What do the screens show for `N#Cc1ccc(NC(=O)CN2C(=O)C3CCCN3C(=O)c3ccccc32)cc1` (centres undefined)?
GPR151 activ: 0; FBW7 activator: 0; MITF inh: 72*; TEAD-YAP block: -8; MITF confirm: -23; AS interf ctr: 0

Results for S=c1[nH]nc(CCN2CCN(Cc3ccccc3)CC2)n1-c1ccccc1 ?
GPR151 activ: -1; FBW7 activator: 0; MITF inh: 4; TEAD-YAP block: -9

How did COCCOC(=O)c1ccc(NC(=O)CCCCCN2C(=O)c3ccccc3C2=O)cc1 do in these assays?
GPR151 activ: -1; FBW7 activator: 0; MITF inh: 1; TEAD-YAP block: 6

How did CN1CCCN(Cc2c(Cl)cccc2Cl)CC1 do in these assays?
GPR151 activ: 2; FBW7 activator: 0; MITF inh: 63*; TEAD-YAP block: 4; MITF confirm: 1; AS interf ctr: 1

What do the screens show for `N#C/C(=C\C=C\c1ccco1)C(N)=S`?
GPR151 activ: -1; FBW7 activator: -1; MITF inh: 65*; TEAD-YAP block: 0; MITF confirm: 60*; AS interf ctr: 87*

Results for O=C1/C(=C/c2ccc(Cl)cc2)C=C(c2ccccc2)N1c1ccccc1O ?
GPR151 activ: 0; FBW7 activator: 0; MITF inh: 11; TEAD-YAP block: -1

How did COc1ccc(CN2CCN(Cc3ccco3)CC2)cc1OC do in these assays?
GPR151 activ: 1; FBW7 activator: 0; MITF inh: 71*; TEAD-YAP block: 2; MITF confirm: -16; AS interf ctr: 2

How did O=[N+]([O-])c1nn(-c2cccc(Cl)c2)n(O)c1=NC1CCCCC1 do in these assays?
GPR151 activ: -1; FBW7 activator: -1; MITF inh: 56*; TEAD-YAP block: 5; MITF confirm: 15; AS interf ctr: 14

Results for COc1cc(CN2CCN(Cc3cc(OC)c(OC)c(OC)c3)CC2)cc(OC)c1OC ?
GPR151 activ: 2; FBW7 activator: 0; MITF inh: 10; TEAD-YAP block: -2

Results for O=[N+]([O-])c1ccccc1S(=O)(=O)N1CCN(Cc2cccc(F)c2)CC1 ?
GPR151 activ: 0; FBW7 activator: 0; MITF inh: 56*; TEAD-YAP block: 0; MITF confirm: 8; AS interf ctr: 14

Results for COc1ccc(OC)c(-n2c(CNC(=O)c3cccs3)nnc2SCC(=O)Nc2cccc(C)c2)c1 ?
GPR151 activ: 0; FBW7 activator: 0; MITF inh: 62*; TEAD-YAP block: 11; MITF confirm: -10; AS interf ctr: -7

What do the screens show for `Cc1c(-c2ccccc2)oc2c(C(=O)N3CCC(=O)CC3)cccc2c1=O`?
GPR151 activ: 0; FBW7 activator: 0; MITF inh: 8; TEAD-YAP block: 2

What do the screens show for `CCOC(=O)C(C)Oc1ccc2c(=O)c(Oc3ccc(OC)cc3)coc2c1` (centres undefined)?
GPR151 activ: 0; FBW7 activator: 0; MITF inh: 3; TEAD-YAP block: 7

What do the screens show for `COc1ccc(C(=O)NC2CCCCC2)cc1S(=O)(=O)N1CCC(C)CC1`?
GPR151 activ: 0; FBW7 activator: 0; MITF inh: 67*; TEAD-YAP block: 0; MITF confirm: 10; AS interf ctr: 13

What do the screens show for `CC(C)(C)OC(=O)N1CCC[C@H](Nc2ccnc(Cl)n2)C1`?
GPR151 activ: 1; FBW7 activator: 0; MITF inh: 3; TEAD-YAP block: -41

What do the screens show for `CCCSc1nc(N2CCCCC2)c2c(c1C#N)CCCC2`?
GPR151 activ: 0; FBW7 activator: 0; MITF inh: 66*; TEAD-YAP block: -4; MITF confirm: -7; AS interf ctr: -5

What do the screens show for `CCc1ccc2nc(Cl)c(CN(CCOC)C(C)=O)cc2c1`?
GPR151 activ: 1; FBW7 activator: 0; MITF inh: -4; TEAD-YAP block: 3

Results for C=CCNC1CCN(c2ccc(NC(=O)c3ccc(OC)cc3)cc2)CC1 ?
GPR151 activ: 0; FBW7 activator: 0; MITF inh: 60*; TEAD-YAP block: -19; MITF confirm: -1; AS interf ctr: -2

What do the screens show for `O=S(=O)(NCc1ccco1)c1cccc2c(S(=O)(=O)NCc3ccco3)cccc12`?
GPR151 activ: 0; FBW7 activator: 0; MITF inh: 11; TEAD-YAP block: -1

How did O=C(NCc1ccccc1)c1nc[nH]c1C(=O)NCc1ccccc1 do in these assays?
GPR151 activ: -1; FBW7 activator: 0; MITF inh: -13; TEAD-YAP block: 4

Results for Cc1ncc2c(c1CNC(=O)Cc1cccs1)CCN(C(=O)C1(C)CCCCC1)C2 ?
GPR151 activ: -1; FBW7 activator: 0; MITF inh: 74*; TEAD-YAP block: 7; MITF confirm: 15; AS interf ctr: 10

What do the screens show for `O=C(COC(=O)CCSc1ccc(Cl)cc1)NCC1CCCO1` (centres undefined)?
GPR151 activ: 0; FBW7 activator: 0; MITF inh: 14; TEAD-YAP block: 3

How did CCOC(=O)c1ccc(OCC2c3cc(OC)c(OC)cc3CCN2C(=O)c2ccc(Cl)cc2)cc1 (centres undefined) do in these assays?
GPR151 activ: -1; FBW7 activator: 0; MITF inh: 13; TEAD-YAP block: 1

How did O=C(O)c1cc(-n2cccc2)ccc1Cl do in these assays?
GPR151 activ: 1; FBW7 activator: -1; MITF inh: 79*; TEAD-YAP block: 1; MITF confirm: 64*; AS interf DR: >6.5; AS interf ctr: -2

What do the screens show for `CC(=O)Nc1ccc2oc(-c3ccccc3F)nc2c1`?
GPR151 activ: -1; FBW7 activator: 0; MITF inh: 9; TEAD-YAP block: 1

Assay outcomes as filed in PubChem.
